According to PMC5540273 (PLoS ONE, 2017):

Legend:
Conditions in all cases: concentration: 1 μM, replicates: in singlicate; n = 1
[1] = test system: BLK
[2] = test system: BMPR1A
[3] = test system: BMPR1B
[4] = test system: BMPR2
[5] = test system: BMX
[6] = test system: BRAF
[7] = test system: T1, BRK
T1 construct: gene PTK6

[8] = test system: BRSK1
[9] = test system: BRSK2
[10] = test system: BTK
[11] = test system: BUB1
[12] = test system: CAMK1B
[13] = test system: CAMK1D
[14] = test system: CAMK1G
[15] = test system: CAMK1
[16] = test system: CAMK2A
[17] = test system: CAMK2B
[18] = test system: CAMK2D
[19] = test system: CAMK2G
[20] = test system: CAMK4
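Further: KINOMEscan kinase panel screen.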

Row | Structure (SMILES) | %Inh [1] [%] | %Inh [2] [%] | %Inh [3] [%] | %Inh [4] [%] | %Inh [5] [%] | %Inh [6] [%] | %Inh [7] [%] | %Inh [8] [%] | %Inh [9] [%] | %Inh [10] [%] | %Inh [11] [%] | %Inh [12] [%] | %Inh [13] [%] | %Inh [14] [%] | %Inh [15] [%] | %Inh [16] [%] | %Inh [17] [%] | %Inh [18] [%] | %Inh [19] [%] | %Inh [20] [%]
1 | COc1ccc(Nc2ncc(C#N)c(Nc3ccccc3C(N)=O)n2)cc1N1CCN(C)CC1.Cl [GSK1558669] | 99.8 | 0 | 80 | 92 | 75 | 98.6 | 99.7 | 90.9 | 88 | 97.2 | 87 | 100 | 99.1 | 83 | 95.6 | 92.5 | 78 | 83 | 86 | 0
2 | Cc1cccc(-c2nc(-c3ccc(S(C)(=O)=O)cc3)sc2-c2ccncc2)c1 | 0 | 0 | 0 | 0 | 0 | 15 | 0 | 40 | 27 | 0 | 25 | 0 | 15 | 9 | 5 | 0 | 0 | 4 | 5 | 0
3 | Cc1cccc(-c2nc(Nc3ccc4ncsc4c3)c3ccccc3n2)n1 [GW867588] | 11 | 0 | 0 | 15 | 0 | 7 | 0 | 0 | 0 | 0 | 47 | 21 | 14 | 0 | 26 | 0 | 0 | 2 | 9 | 0
4 | CC(=O)Nc1ccc(COc2ccc(Nc3ccnc4cc(-c5ccccn5)ccc34)cc2)cc1.Cl [GW440148] | 53 | 0 | 0 | 1 | 17 | 0 | 57 | 0 | 0 | 0 | 5 | 23 | 10 | 7 | 20 | 0 | 0 | 18 | 21 | 0
5 | O=C(Nc1cccc(-c2nn3ncccc3c2-c2ccnc(Nc3cccc(C(F)(F)F)c3)n2)c1)c1c(F)cccc1F [GSK299495] | 95.9 | 0 | 0 | 23 | 72 | 69 | 71 | 0 | 0 | 66 | 80 | 30 | 21 | 9 | 32 | 100 | 100 | 19 | 11 | 0
6 | N#Cc1c(N2CCOCC2)sc(-c2ccn[nH]2)c1-c1ccc(Cl)cc1 | 0 | 21 | 0 | 17 | 14 | 0 | 8 | 0 | 18 | 8 | 13 | 12 | 19 | 72 | 24 | 0 | 0 | 47 | 0 | 4
7 | COc1cc2ncn(-c3cc(OCc4sccc4Cl)c(C(N)=O)s3)c2cc1OC [GSK448459] | 32 | 0 | 0 | 14 | 0 | 0 | 11 | 37 | 45 | 0 | 55 | 25 | 0 | 0 | 4 | 0 | 0 | 2 | 12 | 0
8 | N#Cc1ccc(-c2cc(-c3c[nH]nc3-c3ccccn3)ccn2)cc1 [GW693028] | 17 | 0 | 15 | 6 | 5 | 11 | 30 | 0 | 0 | 0 | 34 | 3 | 1 | 0 | 1 | 0 | 1 | 0 | 13 | 0
